The list is not random: actives were taken first. Their share in the collection is about 14%.
USP17 inh = human USP17-like deubiquitinase inhibition | A8MUK1 | purified USP17, Ub-rhodamine cleavage fluorescence, 3 h | inhibition, % at 50 µM | 47,000 compounds, 6.5% hits | AID 1645855
USP8 block = inhibitors of human USP8 deubiquitinase. P40818. purified USP8, Ub-rhodamine cleavage fluorescence, 30 min. inhibition, % at 20 µM. 47,000 compounds, 4.2% hits. AID 1645853
USP30 inh = human USP30 deubiquitinase inhibition; 47,000 compounds, 5.3% hits; purified USP30, Ub-rhodamine cleavage fluorescence; inhibition, % at 25 µM; AID 1645860; Q70CQ3
USP10 inh = blocks human USP10 ubiquitin-rhodamine cleavage; purified USP10, Ub-rhodamine fluorescence, 60 min; inhibition, % at 20 µM; 47,000 compounds, 1.1% hits; Q14694
USP28 block = blocks human USP28 ubiquitin-rhodamine cleavage; purified USP28, Ub-rhodamine cleavage fluorescence, 30 min; inhibition, % at 25 µM; 47,000 compounds, 3% hits
* = called active by the depositor; . = not tested or not shown. Rule as the data show it: active = inhibition above about 30%; inactive = the rest.

SMILES	USP17 inh	USP8 block	USP30 inh	USP10 inh	USP28 block
Cc1cc(-c2ccc(C)c(S(=O)(=O)N3CC(=O)Nc4ccccc43)c2)on1	47*	-1	9	1	26
CC(C)(NCc1cc(F)ccc1F)c1nc2c(c(C(N)=O)n1)OCO2	-6	-2	0	-1	4
O=C(CCC(=O)N1CCN(C(=O)c2cnn3ccccc23)CC1)c1ccccc1	1	-7	-27	-3	-10
CCCn1c(-c2ccc(CC)cc2)cn2c(-c3ccccc3)c(-c3ccccc3)nc12	33*	87*	15	4	17
CCN1CCN(c2ccc(NC(=O)COc3cccc(C)c3)cc2)CC1	19	1	32*	-2	12
COc1cc2[nH]c3c(N4CCC(C(N)=O)(N5CCCCC5)CC4)ncnc3c2cc1OC	11	12	30*	9	19
COc1ccc(-c2noc(C3CCCN3C(=O)Nc3ccc(C)cc3C)n2)cc1 (configuration not stated)	14	15	33*	3	15
Cc1oncc1C(=O)N1CCC2(CC1)CN(c1ncccn1)c1ccccc12	-12	-30	-8	-1	1
Cc1noc(-c2ccc3nnc(CC(=O)Nc4ccc(F)c(C)c4)n3c2)n1	-9	-240	-36	-2	-14
COc1ccc2c(c1)C[C@@H](c1cccnc1)N[C@H]2c1cccnc1	10	41*	13	-1	7
NC(=O)C1(N2CCCCC2)CCN(C(=O)CCCn2c(=O)[nH]c3ccc(Br)cc3c2=O)CC1	0	-1	6	0	10
COc1cccc(-c2noc(N3CCCC(C)C3)n2)c1 (configuration not stated)	15	16	25	2	12
O=C(NCCc1c[nH]c2ccc(F)cc12)C(=O)Nc1cccc2ncccc12	45*	8	-7	-1	-9
COc1ccc(OC)c(NC(=O)c2sc(-c3ccccc3)nc2C)c1	51*	42*	74*	17	44*
Fc1ccc(-c2[nH]ncc2CN2CCN(c3ccccn3)CC2)cc1	-3	1	12	-2	10
CCC1CCCCN1C(=O)c1cc2c(=O)n3ccccc3nc2n1Cc1ccccc1 (configuration not stated)	9	9	31*	4	15
CO[C@H]1CC[C@H](O)c2c1oc1c3c4c(c(O)c1c2=O)-c1c(cc2c(Cl)c(C)n(N)c(=O)c2c1O)C[C@@H]4OCO3	62*	26	1	23	59*
CC(=O)Nc1cc2cc(-n3cccc3)ccc2oc1=O	59*	27	-7	7	9
O=C(NC1CC1)C1c2ccccc2C(=O)N(C2CCCC2)C12CCCCC2 (configuration not stated)	-3	-2	-10	-4	-9
COc1ccc(Nc2nc(NCc3ccccc3)nc3c2cnn3C)cc1	32*	0	28	-1	-1
CCN(CC)c1ccc2nnc(CCC(=O)NCc3ccc(F)cc3)n2n1	-8	-21	-31	-6	-3
O=C(COc1ccccc1)Nc1cnc(-c2ccccc2)nc1	44*	-1	-23	-3	-11
COc1ccc(C(=O)NCCS(=O)(=O)N2CCN(c3ccccc3)CC2)cc1	40*	-4	-6	2	4
CC1=C(c2ccc(F)cc2)S(=O)(=O)N=C1Nc1cccc(F)c1	-45	9	10	8	1
COc1cccc(CNC(=O)c2ccc3nc(N4CCOCC4)sc3c2)c1OC	-3	-49	-7	-1	8
SMILES	USP17 inh	USP8 block	USP30 inh	USP10 inh	USP28 block
O=C(CCCn1c(=O)c2ccccc2n(Cc2ccccc2)c1=O)NCc1ccco1	17	15	10	7	4
O=C(CSc1cn(Cc2ccccc2)c2ccccc12)Nc1ccc2c(c1)OCCO2	.	23	48*	12	60*
Cc1ccc(N2CCCn3c2nc2c3c(=O)n(CCN3CCOCC3)c(=O)n2C)cc1	16	21	34*	3	17
Cc1nnc(-c2ccc3ccn(CC(=O)N4CCN(c5ccccn5)CC4)c3c2)o1	3	6	-8	-3	0
COc1ccc(CC(=O)N2CCc3cc(-c4noc(C)n4)ccc32)cc1	12	4	6	1	33*
COc1ccccc1-c1noc(Cn2cnc3c(nnn3Cc3ccc(F)cc3)c2=O)n1	-4	-8	15	8	3

Screens as filed in PubChem BioAssay.
